For 90 molecules, activation results are on record in PubChem BioAssay AID687014 (The Scripps Research Institute Molecular Screening Center, 2013).

The whole screen tested about 370,000 compounds, of which about 6,800 (1.8%) were called active. The sample holds actives, similar compounds and a random draw of the others, so the mix is not that of the screen. A number with no mark means an inactive call.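 The calls were made as follows: active = activation above a cutoff set at the mean of all screened compounds plus 3 SD (cut at about 10% in these data); inactive = the rest.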

The test system of this experiment is Nuclear hormone receptor DAF-12 (Heterodera glycines), GAL4 fusion. The experiment in a line: H. glycines DAF-12 receptor agonists, primary screen, cell-based, luminescence, HEK293, GAL4 fusion, UAS-luciferase (AID 687014).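 Also: 0% = DMSO wells and 100% = sodium butyrate wells.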 The note with it: HEK293 GAL4-hgDAF12 UAS-luciferase reporter, agonist luminescence; at 6.8 µM; stronger effect = higher value; normalized to butyrate control. In general terms: In a reporter assay the amount or activity of a reporter protein is the signal.
For the molecule `O=C(CN(C(=O)c1csnn1)c1cccc(Cl)c1)NC1CCCC1`, the activation was -1.27%. For the molecule `O=C(NCc1ccccc1Cl)c1ccc2c(=O)n(CC3CCCO3)c(=S)[nH]c2c1` (stereo not given), the activation is 1.69%.

With `O=C(O)Cn1cnc2c(NCc3ccccc3)ncnc21`, the activation is 1.82%. The result for `Cc1cc(NS(=O)(=O)c2ccc(NC(=O)CSc3nnc(SCc4ccc(F)cc4)s3)cc2)nc(C)n1` reads 1.18%; that for `O=C(NCc1ccccc1)[C@H]1CCCN1C(=O)[C@@H]1CCCN1C(=O)c1ccc(Cl)cc1Cl`, 5.91%; that for `COC(=O)c1cc(S(=O)(=O)N2CCN(c3ccccc3C)CC2)cn1C`, -4.6%.

For the molecule `CC(C(=O)N=Nc1c(O)n(C)c2ccc(Br)cc12)n1cnc2ccccc2c1=O` (stereo not given), the activation is 0.17%. With `O=C(COC(=O)c1ccc(F)cc1)NCCCc1ccccc1`, the activation is -2.09%.

For the molecule `COCCNC(=O)c1ccc(-n2c(SCc3cccnc3)nc3ccccc3c2=O)cc1`, the activation is -1.1%. With `COC(=O)[C@H](C(C)C)N1CCc2nnn(Cc3ccc(C)cc3)c2-c2ccccc2S1(=O)=O`, the activation is 1.86%.

Turning to `Cc1cc(F)ccc1N1CCC(N2CCN(C)C(CCO)C2)CC1` (stereo not given), the activation was 1.51%. As for `Cc1ccccc1N1CC(c2nc3ccccc3[nH]2)CC1=O` (stereo not given), the figure is 0.19%.

Consider `O=S1(=O)c2c(cccc2N2CCCC2)O[C@H](COCc2ccccc2)CN1C1CC1`, for which the activation was -1.8%.

Turning to `O=[N+]([O-])c1ccc2c(c1)C(N1CCOCC1)/C(=C/C1(O)CCCCC1)O2` (stereo not given), the activation is -1.36%.

For `COC(=O)C1=C(C)N(Cc2ccccc2C(F)(F)F)C(=NCc2ccc(OC)cc2)NC1c1cccc(C(F)(F)F)c1` (stereo not given), the activation is -1.71%.

With `Cc1ccc2c(c1)N(CC(=O)N1CCC(C)CC1)C(=O)c1cccnc1O2`, the activation was -1.52%. `N#CCSc1nc2ccc(N3CCOCC3)cc2c(=O)n1CCc1ccccc1`: the activation is -1.34%. Turning to `Cc1ccc(S(=O)(=O)N(C)C)cc1NC(=O)COC(=O)C1COc2ccccc2O1` (stereo not given), the activation is 1.41%. Regarding `Cc1ccc(-c2nc3ccccc3[nH]c2=O)cc1`, the activation was 10.9% (active). For the molecule `N#Cc1ccccc1OC[C@@H](O)CN1CCC(C(O)(c2ccccc2)c2ccccc2)CC1`, the activation is -4.54%. As for `Cc1ccccc1CC1(CO)CCCN(C(=O)c2cc(-c3ccccc3)no2)C1` (stereo not given), the figure is -2.47%; as for `CSCCC(NC(=O)c1ccco1)C(=O)Nc1cc(C)ccn1` (stereo not given), 11.9% (active). In the case of `COc1ccc(C#CCNCc2ccc(OC)cc2OC)cc1`, the activation is -1.32%. As for `CC(NC(=O)c1cccc2ccccc12)c1ccc2c(c1)CCCC2` (stereo not given), the activation is 1.33%. Turning to `Cc1cc(N)n2nc(-c3ccc(C(C)(C)C)cc3)cc2n1`, the activation is 20% (active).

For `Cc1cc(C(=O)NN=C/C=C/c2ccco2)n[nH]1`, the activation is -0.85%. For `O=C(CSc1nc2sc3c(c2c(=O)n1-c1ccccc1)CCCC3)NN=Cc1ccc(OCc2ccccc2)cc1`, the activation is 4.38%. Regarding `COc1ccc(-n2c(C)nn(CC3CC3)c2=O)cc1`, the activation was -0.88%.

Regarding `Cc1ccc(C(=O)NNC2=Nc3cc([N+](=O)[O-])ccc3OC2)cc1`, the activation is 4.07%. In the case of `Fc1ccc2cnc(-c3ccccc3)cc2c1`, the activation is 15.4% (active). As for `CCCNC(=O)C1CC(=O)N(c2ccc(OCC(=O)Nc3cccc(C)c3C)cc2)C1` (stereo not given), the activation is 0.77%. Regarding `CCC(c1ccc(NC(=O)OC(C)(C)C)cc1)c1cc(OC)cc(OC)c1` (stereo not given), the activation is -1.91%. The result for `COc1cc(/C=C/C(=O)OCC(=O)NCCCc2ccccc2)ccc1O` reads -1.55%; that for `CN(Cc1ccccc1)C(=O)COC(=O)/C=C/c1ccc2c(c1)OCO2`, -1.56%. Regarding `NC(=O)c1nnsc1-c1ccc(-c2snnc2C(N)=O)cc1`, the activation is 2.87%. Turning to `Clc1cccc(Cc2c(-c3cccc(Cl)c3)nc3ccc(Cl)cn23)c1`, the activation is 6.04%. The result for `COc1cccc(CSc2nnc(-c3cccnc3)n2Cc2ccccc2)c1` reads 1.72%; that for `Cc1ccc(CCNC(=O)c2ccc3nc4ccccc4c(=O)n3c2)cc1`, 3.9%. As to `C=CCN=C1NC(c2ccccc2)C(C(=O)OC)=C(C)N1Cc1ccc(C(F)(F)F)cc1` (stereo not given), the activation is 0.51%. For the molecule `O=C(CCc1ccccc1)Nc1ccc(NC(=O)C2CC2)nc1`, the activation is -1.22%. Turning to `COc1cccc(NC(=O)N(C)C[C@@H]2OCc3cn(nn3)CCCC(=O)N([C@@H](C)CO)C[C@H]2C)c1`, the activation is -1.94%. The result for `CCC(CO)Nc1cccc2c1S(=O)(=O)N(Cc1cn(Cc3ccccc3C(F)(F)F)nn1)Cc1ccccc1O2` (stereo not given) reads 0.2%; that for `COc1ccc(-c2cn3ccc(C)cc3n2)cc1`, 14.2% (active). As for `CCCCNc1ccc(C(=O)Nc2cccc(C)n2)cc1[N+](=O)[O-]`, the figure is 1.4%; as for `COc1ccc(C(=O)/C=C/c2ccc(-c3ccccc3)cc2)cc1CSCC(=O)O`, -3.73%; as for `CC(CO)N1CCS(=O)(=O)CC1` (stereo not given), 0.38%.

For the molecule `COc1ccc(CN(C)Cc2nc3cc(OC)c(OC)cc3c(=O)[nH]2)c(OC)c1`, the activation was -1.81%. For `COc1ccc(Nc2nc(-c3ccccc3)cs2)cc1`, the activation was 22.4% (active).

Regarding `CC(=O)c1sc(N/N=C\c2ccc(C)cc2)nc1C`, the activation is 11.2% (active). On to `COC(=O)C1CN(Cc2ccc(F)cc2)CCS(=O)(=O)N1Cc1ccc(Cl)cc1` (stereo not given), for which the activation is -1.05%. Take `Cc1cccc(N2C(=O)SC(SC(=Nc3ccccc3)Nc3ccccc3)C2=O)c1` (stereo not given): the activation was 12.4% (active).

As to `Cc1ccc(C(=O)N(Cc2ccccn2)CC2CCCO2)cc1` (stereo not given), the activation was -3.33%.

For the molecule `CCOC(=O)N1CCN(c2cc(C)c([N+](=O)[O-])cc2F)CC1`, the activation was 4.66%.

On to `O=C(c1cc(C2CCCCN2S(=O)(=O)c2ccccc2)on1)N1CCOCC1` (stereo not given), for which the activation was 1.09%.

In the case of `CCCCOc1ccc(-c2nnc(-c3ccco3)o2)cc1`, the activation is 11.3% (active). The result for `COc1ccc(CN2CCCC(C(=O)c3ccc(Cl)cc3)C2)cc1Cn1cncn1` (stereo not given) reads -0.88%; that for `COc1ccc(Cc2nc3ccc(C(=O)NCC4CCOCC4)cc3o2)cc1OC`, 2.3%; that for `COc1ccc(-c2csc(-c3cccs3)n2)cc1OC`, 14.5% (active). As to `CN(CC(=O)Nc1ccc(Cl)cc1)C(=O)CNC(=O)c1ccc2ccccc2c1`, the activation is 12.3% (active). For the molecule `Nc1nc(SCC(=O)Nc2ccc(Cl)c([N+](=O)[O-])c2)n[nH]1`, the activation was -3.01%.

For `CN1C[C@]2(C=C3CCCCC3n3c(=O)n(-c4ccccc4)c(=O)n32)N=C1NC(=O)c1ccccc1` (stereo not given in full), the activation was 2.4%.

Take `COC(=O)[C@H](C(C)C)N(CCCc1cn(Cc2ccccc2)nn1)S(=O)(=O)c1ccc(F)cc1Br`: the activation is -3.54%. As to `CN1CCCCC(NC(=O)C(C)(C)C)C1=O` (stereo not given), the activation was -0.75%. With `COC(=O)c1cc2c(c3c4ccccc4n(S(=O)(=O)c4cccc(C)c4)c13)C(=O)N(Cc1ccccc1)C2`, the activation is 0.97%. Regarding `O=C(Nc1nnc(-c2ccc(Cl)cc2)o1)c1ccccc1Br`, the activation is 3.84%. As to `S=C(c1ccc(-c2ccccc2)o1)N1CCCCC1`, the activation was 19.9% (active). For the molecule `C/C(=N\NC(=S)NC1CCCCC1)c1ccc(C)o1`, the activation is 3.96%. Turning to `O=C1NC[C@H](CCCCN2C[C@H](Cc3ccc(O)cc3)N(CCc3ccccc3)C(=O)C2=O)N(CCc2ccccc2)C1=O`, the activation was -1.46%. As for `Nc1ccc(C(=O)Nc2ccccc2N)cc1`, the activation is 66.9% (active).

As for `N=c1c2c3c(sc2nc2n1CCCCC2)CCCC3`, the activation is 2.26%.

With `COc1ccc(S(=O)(=O)Nc2ccc3c(c2)C(=O)N([C@H](C)CO)C[C@H](C)[C@@H](CN(C)C)OCCCC[C@H](C)O3)cc1`, the activation was -1.86%. Consider `CC(=O)Nc1ccc(S(=O)(=O)NCC(=O)OCC(=O)c2ccc[nH]2)cc1`, for which the activation is -0.16%.

For `Cc1cc(=O)[nH]c(SCC(=O)Nc2ccc(Cl)cc2C)n1`, the activation was 1.76%. For `C[C@@H]1CN([C@H](C)CO)C(=O)CCCn2cc(nn2)CO[C@H]1CN(C)C(=O)Nc1ccc(N2CCCCC2)cc1`, the activation was 5.88%. For `FC(F)(F)c1cccc(-c2cc3ccccc3nc2N2CCCC2)c1`, the activation was -1.35%.

`Fc1cc(F)c2nc(N3CCOCC3)sc2c1`: the activation is 11.6% (active). The result for `Cc1ccc(SCCC(=O)NC(C(C)C)C(C)C)cc1` reads -2.93%; that for `C#CCNC(=O)C[C@H]1C[C@@]2(C(=O)OC)C(=C[C@H](C(C)C)O[C@@H]2C2CC2)N(Cc2ccco2)C1=O`, 0.97%; that for `CCCc1cc(C(=O)Nc2ccc(Cl)cn2)cs1`, 12.9% (active). As for `Cc1ccc(NC(=O)c2cc(C)nn2-c2ccccc2)c(C)c1`, the activation was -1.76%. Turning to `O=C(O)c1ccc(N=NN2CCOCC2)cc1`, the activation is 10.6% (active). As for `O=[N+]([O-])c1cc(C(F)(F)F)ccc1NN=C1CCCC1`, the figure is 0.04%; as for `CNCC(O)CN1CCN(c2ccccc2OC)CC1` (stereo not given), -4.94%; as for `COc1ccc(CC(=O)Nc2cc(S(=O)(=O)N3CCCCC3)ccc2N2CCN(C)CC2)cc1`, -1.77%. As to `CC(=O)c1ccc(NC(=O)CSC(=S)N2CCCC2)cc1`, the activation was 7.4%. Regarding `O=C(Nc1cccc(Cl)c1N1CCOCC1)c1ccc2c(c1)OCCO2`, the activation is -1.47%. Turning to `S=c1[nH]nc(/C=C/c2ccccc2)o1`, the activation was 4.59%. In the case of `CC(C)[C@@H](C)/C=C/[C@@H](C)[C@H]1CC[C@@H]2[C@]1(C)CCC1[C@]23C=C[C@]2(C[C@@H](O)CC[C@]12C)N(c1ccc([N+](=O)[O-])cn1)O3` (stereo not given in full), the activation is 0.26%. As to `CCOC(=O)c1cc(-c2ccc(Cl)s2)nc2c1c(C)nn2C`, the activation was -0.72%.

For the molecule `Cc1[nH]c2ccccc2c1CC(=O)Nc1ccc(Nc2cccnc2)c(-c2cccc(Cl)c2)c1`, the activation is -1.25%.
